Records with an inconclusive call do not appear. Unmarked numbers belong to inactive results. Activity calls are given as the source filed them. Calls follow the shape of the dose curve; as a rule, active = well fitted activation curve with a large enough effect in the signal ratio in the repeat runs (not every such curve was filed as active); inconclusive = weak or mixed curves; inactive = flat fitted curve, though single readings scatter; the % refers to the signal ratio.

The source of these data is PubChem BioAssay (Tox21).
% is scaled to controls: 0 for no effect and ±100 for the full control effect.

The experiment is described as follows: qHTS assay to identify small molecule agonists of the TGF-beta/Smad signaling pathway (AID 1346859). The conditions noted are these: SBE-bla HEK293T, TGF-beta/Smad beta-lactamase reporter, 5 h; series mostly up to 76.8 µM. The gist of the method:
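SBE-bla HEK 293T, 4,000 cells/well, plated o/n; cpd in DMSO, 5 hr, 37 C/5% CO2; B/G FRET substrate 2 hr RT; ex 405, em 460/530 nm.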
Take `CO[C@@H]1[C@@H](O[C@@H]2O[C@H](C)[C@@H](O[C@H]3C[C@@](C)(O)[C@@H](O)[C@H](C)O3)[C@H](N(C)C)[C@H]2O)[C@@H](CC=O)C[C@@H](C)[C@@H](O[C@@H]2CC[C@H](N(C)C)[C@@H](C)O2)/C=C/C=C/C[C@@H](C)OC(=O)C[C@H]1OC(C)=O`: the call was inactive.

As for `Oc1ccc(CCNCCCCCCNCCc2ccccc2)cc1O`, the call was inactive.

In the case of `C=C[Si](OCC)(OCC)OCC`, the result was inactive.

Turning to `Cc1cc(C)n(CO)n1`, the result was inactive.

For the compound `O=c1c2ccccc2oc2ccccc12`, the compound was classed as inactive.

Take `CCCCCCCCCCCCCCCCCCCl`: the activation is 1.95% [at 6.97 µM].

On to `CC(=O)Nc1cccc(N)c1`, for which the outcome was inactive.

As for `Cc1ccc(NC=O)c(C)c1`, the result was inactive.

As for `Clc1nc2ccccc2nc1Cl`, the call was inactive.

For the compound `CC(=O)c1ccc(Cl)c(Cl)c1Cl`, the outcome was inactive.

For `CCCc1nc(C)c2c(=O)[nH]c(-c3cc(S(=O)(=O)N4CCN(CC)CC4)ccc3OCC)nn12`, the outcome was inactive.

As for `CCCCCCCCCC(C)C=O` (centres undefined), the result was inactive.

`CC(C)(Cc1c[nH]c2ccccc12)NCC(O)COc1ccccc1C#N` (centres undefined): the compound was called inactive.

As to `CC(Cc1ccccc1)(NC(=O)CN)c1ccccc1` (centres undefined), the result was inactive.

On to `O=C(c1ccco1)N1CCNCC1`, for which the outcome was inactive.

With `CC(COc1ccccc1)NC(C)C(O)c1ccc(O)cc1` (centres undefined), the call was inactive.

Regarding `CCc1cnc(C(=O)O)c(C(=O)O)c1`, the call was inactive.

In the case of `CCOc1ccccc1O`, the call was inactive.

In the case of `O=C(N[C@@H](Cc1ccccc1)[C@@H](O)C(=O)N1C[C@@H](O)[C@@H](O)C1)c1cc2cc(Cl)ccc2[nH]1`, the outcome was inactive.

On to `CCC(CC)C(=O)O`, for which the call was inactive.

Regarding `CC[C@H](NC(C)C)[C@H](O)c1ccc(O)c2[nH]c(=O)ccc12`, the compound was classed as inactive.

Turning to `CCCCCCC/C=C/C=O`, the compound was called inactive.

Turning to `OCCCO`, the call was inactive.

In the case of `CC/C=C/CCO`, the call was inactive.

`COc1cccc([C@H](O)C2CCN(CCc3ccc(F)cc3)CC2)c1OC`: the compound was classed as inactive.

Consider `N#Cc1ccc(CC(=O)c2cccc(C(F)(F)F)c2)cc1`, for which the compound was called inactive.

Take `O=C(Cl)c1cc(Cl)cc(Cl)c1`: the compound was called inactive.

Regarding `O=C(Nc1ccc2c(c1)Cc1ccccc1-2)C(F)(F)F`, the compound was called inactive.

As to `O=c1[nH]nc(-c2ccc([N+](=O)[O-])o2)o1`, the outcome was inactive.

Consider `COc1ccnc2c1CCCCC2S(=O)c1nc2ccccc2[nH]1` (centres undefined), for which the result was inactive.

`CCOCCn1c(N2CCCN(C)CC2)nc2ccccc21`: the outcome was inactive.

On to `OCCOc1cccc(OCCO)c1`, for which the compound was called inactive.

As to `CC1=C(C)C(=O)C(CCCCC#CCCCC#CCO)=C(C)C1=O`, the result was inactive.

`C(/C=C/C=C/Nc1ccccc1)=Nc1ccccc1`: the compound was called inactive.
